Most compounds without a hit are left out; they make up all but 1.3% or so of the library.
Rce1 inh: blocks yeast Ras-converting enzyme. yeast membranes, quenched prenylated peptide cleavage fluorescence. calls only. 290,000 compounds, 0.27% hits. AID 2563;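 active means fall in fluorescence gain of 50% or more versus controls, with final raw signal at or below 3038400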;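 further: plate controls were neutral control wells for no effect and wells lacking membranes for full effect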
Target sequence (Q03530 whole entry, looked up): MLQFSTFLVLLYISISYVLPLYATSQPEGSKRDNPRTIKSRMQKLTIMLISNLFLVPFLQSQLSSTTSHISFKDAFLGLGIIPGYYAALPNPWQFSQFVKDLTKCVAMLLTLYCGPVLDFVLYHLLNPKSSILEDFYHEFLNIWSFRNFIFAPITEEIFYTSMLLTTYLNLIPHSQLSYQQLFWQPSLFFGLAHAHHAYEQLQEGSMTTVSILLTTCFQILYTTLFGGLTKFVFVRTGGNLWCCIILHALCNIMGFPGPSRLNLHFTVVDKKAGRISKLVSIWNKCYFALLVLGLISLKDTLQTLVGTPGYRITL
C2C12 statin: protects C2C12 myotubes from simvastatin toxicity; ATP luminescence, 48 h; scaled: DMSO 0, geranylgeraniol control 100; rescue of ATP level, % at 7.49 µM; 330,000 compounds, 0.78% hits; AID 602340;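 active means mean ATP rescue above about 67%, or every replicate alone reaching that limit, limit read from the data, passing the limit was not always enough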;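 further: myotubes were challenged with 10 µM simvastatin during compound exposure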
HIF act: HIF pathway transcriptional activation. activation, % at 7.5 µM (by protocol). U2OS HRE-luciferase reporter, luminescence; normalized: DMSO 0%, desferrioxamine 100%. 300,000 compounds, 0.32% hits;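 active means mean activation of at least 10% of the iron chelator positive control signal, with at least half of replicates also reaching 10%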
AI-2 QS modul: modulators of Vibrio harveyi AI-2 quorum sensing system. Vibrio harveyi JMH597 AI-2 luminescence/OD600 ratio, 9 h; hits give low values; strain lacks LuxN and CqsS sensors; 0 = neutral-control median. activity change, % at 7.5 µM. 300,000 compounds, 0.4% hits; in the data active means activity change below about -75%, passing the limit was not always enough;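 further: luminescence divided by OD600 gain over 9 h not by final OD600 alone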
PGC1a acetyl inh: lowers PGC1a acetylation signal in U2OS cells | AlphaScreen anti-acetyl-lysine; with virally co-expressed GCN5 acetyltransferase | inhibition, % at 15.6 µM | 350,000 compounds, 0.17% hits | AID 651687;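 active means every replicate shows inhibition of at least 40%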;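 further: 0% = neutral control wells and 100% = positive control wells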
* = called active by the depositor; i = inactive; · = not tested or not shown; + = active, no number; ! = a repeat was not active.

SMILES	Rce1 inh	C2C12 statin	HIF act	AI-2 QS modul	PGC1a acetyl inh
Clc1cccc(CN2CCc3c([nH]c4ccccc34)C2)c1Cl	+	·	2	7	·
CCCCCc1c(O)nc(SCC(=O)NCC2CCCO2)[nH]c1=O (configuration not stated)	i	-4	0	29	7
CCCc1[nH]nc2c1C(c1ccoc1)C(C#N)=C(N)O2 (configuration not stated)	i	·	198*	15	·
CC(C)NC(=O)N(C)C[C@@H]1Oc2c(NS(C)(=O)=O)cccc2C(=O)N([C@H](C)CO)C[C@H]1C	·	17	·	·	4
COc1ccccc1C(=O)Nc1ccc2c(c1)OCO2	i	114*	2	-23	11
CCC(C)(C)c1ccc(OCCCC[n+]2ccc(C)cc2)c(C(C)(C)CC)c1	i	·	0	12	·
COc1ccc(CCNC2CCN(C)CC2)cc1OC	i	112*	-6	18	3
C[C@@H]1CN([C@H](C)CO)C(=O)c2cc(-c3cccnc3)cnc2O[C@@H]1CN(C)C(=O)C1CCC1	·	1	·	·	10
CC(C)CCCCCCCCCCCCC(=O)NCC(=O)NC1C(O)C(O)C(Nc2ncnc3nc[nH]c23)OC1C(O)CO (configuration not stated)	·	·	·	·	96*
CC(C)(C)OC(=O)N1CCNc2ccccc2C1	i	96*	1	6	3
COc1cc(C2NC(C(=O)O)Cc3c2[nH]c2ccccc32)cc(OC)c1OC (configuration not stated)	i	-12	0	32	11
COc1ccc(-n2nc3cc(C)c(N)c(Br)c3n2)cc1	i	129*	3	8	-5
Cc1ccc(-c2nc(CS(=O)CC(=O)NCCN3CCCCCC3)c(C)o2)cc1 (configuration not stated)	i	-1	-1	13	-3
CCO[C@H]1OC(C(=O)N2CCCC2)=C[C@@H](c2ccc(C(F)(F)F)cc2)[C@@H]1CCCO	·	·	·	·	-6
O=c1oc(-c2ccccc2Cl)nc2ccsc12	i	·	0	-83*	-5
C[C@@H]1CN([C@@H](C)CO)C(=O)CCCn2nncc2CO[C@H]1CN(C)S(=O)(=O)c1ccc(Cl)cc1	·	10	·	·	97*!
COCC#Cc1ccc2c(c1)O[C@H](CN(C)C)[C@@H](C)CN([C@@H](C)CO)S2(=O)=O	·	-1	·	·	0
S=c1[nH]nc(-c2ccccc2)o1	+	·	0	43	3
O=C(N/N=C/c1ccc(O)cc1O)C(=O)N/N=C/c1ccc(O)cc1O	i	12	1	-86*	·
CSc1nc2nc3c(c(=O)n2[nH]1)CCCC3	i	119*	0	44	-6
CCc1cc(=O)oc2c(C)c(OC(C)C(=O)NC3CC(C)(C)NC(C)(C)C3)ccc12 (configuration not stated)	+	-17	-1	15	·
Cc1ccc(C(=O)Nc2cccc([N+](=O)[O-])c2)cc1S(=O)(=O)Nc1ccc(NC(=O)c2ccccc2)cc1	i	·	140*	-3	-12
O=C(O)CSc1nc(C(F)(F)F)cc(=O)n1-c1ccccc1	i	5	0	24	15
Cc1cc(C(=O)OCC(=O)Nc2cc(C(F)(F)F)ccc2N2CCOCC2)c(C)o1	i	94*	-2	4	-9
CC(=O)N1C=CN(C(C)=O)C(c2cn(C)c3ccccc23)C1c1cn(C)c2ccccc12 (configuration not stated)	·	115*	·	·	6
SMILES	Rce1 inh	C2C12 statin	HIF act	AI-2 QS modul	PGC1a acetyl inh
COc1cc([N+](=O)[O-])cc(/C=N/NC(=O)c2cncc(Br)c2)c1O	i	30	·	-36	4
CCOC(=O)c1ccc(NC(=O)CCc2ccc(CC)o2)cc1	i	-10	0	-14	0
O=C(NCc1ccco1)c1ccc(S(=O)(=O)N2CCCCC2)cc1	i	·	0	36	·
O=C(N/N=C/c1cc([N+](=O)[O-])ccc1O)c1cccc2cc[nH]c12	i	·	27*	-22	12
CCc1ccc(C(=O)COC(=O)c2n[nH]c3ccccc23)cc1	i	-5	1	-78*	-10
Cc1cccc(-c2ccc([C@@H]3[C@H](CO)N4CCCCN(S(=O)(=O)c5cccs5)C[C@@H]34)cc2)c1	·	·	·	·	-12
O=C(Nc1ccccc1)N1CCCCN2[C@H](C1)[C@H](c1ccc(Br)cc1)[C@@H]2CO	·	95*	·	·	-8
